# Screen size: about 290,000 compounds; about 2,700 (0.93%) were called active. No rule for the calls is given here. Only a selection was taken, and actives are over-represented in it overall.
# Target: Eukaryotic translation initiation factor 4H (Homo sapiens) (UniProt Q15056)
# Experiment: human eIF4H binding inhibitors, primary screen, translation initiation inhibitor project, biochemical, uHTS, fluorescence polarization (AID 2012);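 also: calls also rest on retests at 20 µM and on dose response follow-up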
# Conditions: eIF4H fluorescence polarization binding assay, stronger effect = higher value
SMILES,inhibition (at 35 µM),"inhibition (confirmation average, at 20 µM)"
CC1CSc2nnc(CCc3ccccc3)n21 (stereo not given),-1.5% (inactive),
O=C(Nc1nnc(SCc2ccccc2)s1)c1ccco1,6% (inactive),
COc1cc(/C=N/NC(=O)c2cc(C)n(-c3ccc(F)cc3)c2C)cc(OC)c1O,0.7% (inactive),
CC(=O)c1ccc(NC(=O)CCc2nnc3ccc(NCc4ccco4)nn23)cc1,38.5% (inactive),
COC(=O)[C@H](Cc1ccccc1)NC(=O)Nc1ccc(OC)cc1,2.4% (inactive),
CCCSc1nc(NCc2ccco2)c2c3c(sc2n1)COC(C)(CC)C3 (stereo not given),4.7% (inactive),
COc1ccccc1N1CC(C(=O)Nc2nnc(SCC(=O)NCC3CCCO3)s2)CC1=O (stereo not given),-4% (inactive),
Cc1c(CC(=O)NCCCCCC(=O)O)c(=O)oc2cc3occ(-c4ccccc4)c3cc12,6% (inactive),
Cc1cc(C)nc(S/C=C/C(=O)c2ccccc2)n1,-7.4% (inactive),
O=C(N/N=C/c1ccc([N+](=O)[O-])o1)c1cccc(S(=O)(=O)N2CCOCC2)c1,52% (active),78.6%
Fc1ccccc1N=C1Nc2cccc3cccc1c23,-3.8% (inactive),
Cc1ccc(-n2ncc3c2CC(C)(C)CC3NC(=O)Cc2c(C)noc2C)cc1 (stereo not given),5.3% (inactive),
Cc1cccc(NC(=O)/C=C/c2ccc3c(c2)OCO3)n1,-2.1% (inactive),
C=CCn1c(C23CC4CC(CC(C4)C2)C3)n[nH]c1=S,-9.9% (inactive),
O=C(CCN1C(=O)[C@@H]2Cc3ccccc3CN2C1=O)NCc1ccccc1,-0.5% (inactive),
O=S(=O)(c1ccc(F)cc1)N1CC=C(c2ccccc2)CC1,-1.4% (inactive),
COc1ccc(N2CCN(C(=S)Nc3ccc(S(N)(=O)=O)cc3)CC2)cc1,-13.4% (inactive),
COc1ccccc1N1CCN(S(=O)(=O)c2ccc(Cl)cc2)CC1,-8.3% (inactive),
CCOC(=O)C1CCN(Cc2ccc(-c3ccccc3)cc2)CC1,3.6% (inactive),
CC1CN(C(=O)CCC(=O)NCCCN2CCC(Cc3ccccc3)CC2)c2cc(Cl)ccc2O1 (stereo not given),6% (inactive),
C=CCn1c(=O)c(C(=O)Nc2ncccc2O)c(O)c2ccccc21,22% (inactive),
O=C(CNC(=O)c1ccc(Br)o1)NCC1CCCO1 (stereo not given),-11.8% (inactive),
COc1ccc2[nH]c(=O)c(-c3noc(-c4ccc(F)cc4)n3)cc2c1,3.8% (inactive),
COCC(C)n1c(C)cc(C(=O)COc2ccc(C)nc2[N+](=O)[O-])c1C (stereo not given),70.1% (active),70.5%

SMILES,inhibition (at 35 µM),"inhibition (confirmation average, at 20 µM)"
COc1cc2c(cc1OC)CN(C(=O)c1cc(S(=O)(=O)N3CCCCC3)ccc1Cl)CC2,-13.7% (inactive),
COc1ccc(C2NC(=O)c3ccccc3N2)cc1 (stereo not given),7.1% (inactive),
CCCc1ccc(OCCNC(=O)c2ccccc2Br)cc1,8.8% (inactive),
Cc1cccc(N2CCN(C(=O)/C=C/c3ccco3)CC2)c1C,57.3% (active),101%
CC(=O)Nc1ccc(NC(=O)c2sc3nc4c(c(-c5ccc(C)cc5)c3c2N)CCC4)cc1,-0.5% (inactive),
c1ccc(CSc2nnc(-c3ccco3)c(-c3ccco3)n2)cc1,94.6% (active),
Cc1ccc(C)c(S(=O)(=O)N2CCN(C(=O)Nc3ccccc3)CC2)c1,4.3% (inactive),
Cc1c(C)c(C)c2[nH]c(=S)[nH]c2c1C,-4.2% (inactive),
CCc1nc2cccnc2n1-c1ccc(C(=O)O)cc1,91.6% (active),89.8%
COc1ccc(N(CC(=O)NCCSCc2cccc(Cl)c2)S(C)(=O)=O)cc1,-10.9% (inactive),
Cn1cc(/C=C/c2nc3ccccc3c(=O)n2-c2cccc([N+](=O)[O-])c2)c2ccccc21,-2.7% (inactive),
COc1ccccc1OCc1ccc(C(=O)NC(C)c2ccccc2)o1 (stereo not given),-6.4% (inactive),
CCC(CC)C(=O)N1CCN(c2cccc(C)c2C)CC1,-9.8% (inactive),
CNC(=S)N1CCC(NC(=O)C(Cc2ccc(F)cc2)NC(C)=O)CC1 (stereo not given),63.8% (active),
O=C(CCS(=O)(=O)c1ccc(Br)cc1)NCCc1ccc(Cl)cc1,86.1% (active),67.7%
Cc1nc2ccccc2c(=O)n1Cc1ccc([N+](=O)[O-])cc1,-6.2% (inactive),
Cc1cc(=O)n2[nH]c(-c3cccc(Cl)c3)cc2n1,-7.1% (inactive),
O=C(NCc1ccco1)/C(=C/c1ccco1)NC(=O)c1ccccc1,3.9% (inactive),
Cc1ccc(NC(=O)/C(=C\c2ccccc2)NC(=O)c2ccco2)cc1,3.5% (inactive),
Cc1ccc(C(=O)O)cc1-c1ccc(/C=C2\SC(=O)N(CC(=O)Nc3ccc4c(c3)OCO4)C2=O)o1,59.7% (active),
CCOc1ccc(NC(=S)N2CCC(NC(=O)c3ccccc3)CC2)cc1,-8.9% (inactive),
COc1ccccc1CNC(=O)COc1ccc(C)nc1[N+](=O)[O-],-3.5% (inactive),
CN(C(=O)CCNC(=O)Cn1ccc2ccccc2c1=O)c1ccc(Br)cc1,1.5% (inactive),
Fc1cc(F)c2nc(N3CCOCC3)sc2c1,-7.8% (inactive),

SMILES,inhibition (at 35 µM),"inhibition (confirmation average, at 20 µM)"
CCOC(=O)c1sc2nc(CSc3ccccc3)[nH]c(=O)c2c1C,2.6% (inactive),
O=C(NC(=S)Nc1ccc(S(=O)(=O)N2CCOCC2)cc1)c1ccccc1[N+](=O)[O-],6.8% (inactive),
O=C1CCCC(O)=C1N=Nc1ccc(S(=O)(=O)N2CCOCC2)cc1,27.7% (inactive),
O=S(=O)(Nc1cccc(-n2cnnn2)c1)c1cnc(Cl)c(Cl)c1,-5.5% (inactive),
Cc1cc(=O)oc(C)c1C(=O)Nc1cnc2ccccc2c1,78.6% (active),
CC(c1ccccn1)N(C)C(=O)c1ccc2nc(Cc3cccc(Cl)c3)oc2c1 (stereo not given),-0.5% (inactive),
Cc1nn(C)cc1S(=O)(=O)N1CCN(c2ccc(F)cc2)CC1,1% (inactive),
Cc1cc(C(=O)CSc2nc(N)cc(=O)[nH]2)c(C)n1Cc1ccco1,43.2% (inactive),
COc1ccc(-c2nnn(CC(=O)N(CCO)C(C(=O)NC3CCCC3)c3ccc(F)cc3)n2)cc1 (stereo not given),-0.3% (inactive),
COc1ccc(NC2=CC(=S)NC(C)(C)C2)cc1,67.8% (active),62.7%
O=C(c1ccc[nH]c1=S)N1CCN(S(=O)(=O)c2ccc(Br)cc2Cl)CC1,-10.2% (inactive),
CC(Sc1nc2cc(Cl)ccc2s1)C(=O)Nc1ccc2c(c1)OCO2 (stereo not given),1.8% (active),65.1%
Cc1cc(OC(C)C(=O)NC2CC(C)(C)NC(C)(C)C2)c2c(C)cc(=O)oc2c1 (stereo not given),-0.9% (inactive),
CN(C(=O)CN1C(=O)CCSc2ccc(S(=O)(=O)N3CCCC3)cc21)c1ccccc1,-3.2% (inactive),
O=C(CSCc1ccccc1)N1CCc2ccccc21,2.4% (inactive),
O=C(c1cc(=O)c2ccccc2o1)N1CCN(c2ccccc2)CC1,1.2% (inactive),
Cn1cccc1C(=O)N1CCc2ccccc2C1,-1.9% (inactive),
CC(=O)c1ccc(N2CCN(C(=O)C3CCN(S(=O)(=O)c4ccc5c(c4)CC(C)N5C(=O)C4CC4)CC3)CC2)cc1 (stereo not given),-9.3% (inactive),
O=C(COC(=O)c1cccs1)NCc1cccs1,-7.5% (inactive),
COc1ccc(C(=O)C2CCCN(C(=O)c3ccc(OC)o3)C2)c(C)c1 (stereo not given),-2.6% (inactive),
CCc1ccc(Nc2ncc3c(n2)CC(c2ccco2)CC3=O)cc1 (stereo not given),-4% (inactive),
Cc1cccnc1NC(=O)Cn1c(=O)oc2ccccc21,4.8% (inactive),
CCCCOC(=O)c1[nH]c(C)c(C(=O)OC)c1C,4.8% (inactive),
CCc1nc(N2CCN(C(C)=O)CC2)c2c3c(sc2n1)CCCC3,-5.1% (inactive),

SMILES,inhibition (at 35 µM),"inhibition (confirmation average, at 20 µM)"
CS(=O)(=O)c1sc2nc(-c3ccccc3)cc(-c3ccccc3)c2c1N,98.5% (active),
COc1ccc(OC)c(-n2nnnc2SCC(=O)Nc2cc(C)ccc2OC)c1,0% (inactive),
Cc1ccc(C)c(N2CCN(C(=O)CCCCCn3c(=S)[nH]c4ccc(N5CCOCC5)cc4c3=O)CC2)c1,1.4% (inactive),
Cc1ccc(NC(=O)CCC(=O)c2ccc(Br)cc2)cc1,-5% (inactive),
O=C(O)CCC(=O)Nc1ccc(OCC2CCCO2)cc1 (stereo not given),2.6% (inactive),
COC(OC)c1ccnc(SCc2ccccc2Cl)n1,2% (inactive),
Fc1cc(F)c2nc(Nc3nc4c(F)cccc4s3)sc2c1,11.5% (inactive),
Cc1c(CC(=O)N2CCN(C(=O)C3COc4ccccc4O3)CC2)c(=O)oc2c(O)c(O)ccc12 (stereo not given),61% (active),103%
Cc1ccc(CNC(=O)CCN2C(=O)[C@@H]3Cc4ccccc4CN3C2=O)cc1,-3.4% (inactive),
Cc1ccc(NC(=O)CCN2C(=O)c3ccccc3C2=O)cc1C,-6.5% (inactive),
CCOC(=O)/C=c1\s/c(=C\c2ccccc2OC)c(=O)n1CC(=O)N1CCOCC1,5.6% (inactive),
O=C(CN1C(=O)c2cccnc2Oc2ccc(Cl)cc21)Nc1ccc(F)cc1,-8.2% (inactive),
CCCCCCc1cc2cc(-c3nnc(-c4ccccc4)o3)c(=O)oc2cc1O,70.4% (active),
Cc1ccc2[nH]c3c(c2c1)CN(C(=O)CN1CCN(c2ccccc2)CC1)CC3,76.8% (active),
COc1ccc(-c2noc(CNC(=O)C(C)Oc3ccccc3)n2)cc1 (stereo not given),-4.8% (inactive),
CC(=O)Nc1ccc(N2C(=O)C3C4C=CC(CC4)C3C2=O)cc1 (stereo not given),-5.9% (inactive),
CN(CCC1CCOCC1)C(=O)CC1C(=O)NCCN1Cc1cccc(F)c1 (stereo not given),-3.2% (inactive),
S=C(NCCc1ccccc1)N1CCn2cccc2C1c1ccncc1 (stereo not given),8.3% (inactive),
O=C1OCC2=C1C(c1ccccc1)CC(=O)N2c1cccc(F)c1 (stereo not given),4.2% (active),96.6%
CCOC(=O)c1c(S(=O)(=O)NCC(=O)Nc2ccc(C)cc2)c(C)n(C)c1C,-0.1% (inactive),
COc1cc(/C=N\Nc2ccc([N+](=O)[O-])cn2)ccc1OCC(=O)O,-3.4% (inactive),
O=[N+]([O-])c1cc(Cl)cc(/C=N/NC(=S)Nc2cc(S(=O)(=O)N3CCOCC3)ccc2Cl)c1O,89.6% (active),
c1ccc(CCC2=NCCn3cccc32)cc1,61.9% (active),
O=C1c2ccccc2C(=O)N1CCOc1ccc(F)cc1,0.9% (inactive),

# Reference: PubChem BioAssay AID2012 (Sanford-Burnham Center for Chemical Genomics, 2009)
